# Test results taken from PubChem BioAssay (NCI).
# The panel holds about 79,000 compounds, 15% with a hit somewhere; the sample as a whole holds those more often. A number with no mark means an inactive call. Activity calls are given as the source filed them. Cut-off read from the data, not from the text of the source: active = growth inhibition above about 70%; inactive = the rest.
# Tests used:
# [1] = NCI Yeast Anticancer Drug Screen. Data for the rad52 strain (AID 147);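 note: 0% = growth of vehicle-treated control cultures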; conditions: S. cerevisiae rad52 mutant growth inhibition, hits give high values
# Method in brief: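 Growth of repair-deficient yeast cells was compared between compound-treated and vehicle-treated cultures to give percent inhibition.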
# [2] = NCI Yeast Anticancer Drug Screen. Data for the rad50EPP+ strain (AID 151);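 note: 0% = growth of vehicle-treated control cultures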; conditions: S. cerevisiae rad50 mutant strain, hits give high values
# Method in brief: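 Measured: growth inhibition of rad50EPP+ yeast. Reference: vehicle-treated controls. Screen uses strains with defined genetic alterations in DNA damage repair or cell cycle control.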
# [3] = NCI Yeast Anticancer Drug Screen. Data for the rad50 strain (AID 155);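 note: 0% = growth of vehicle-only cultures of the same strain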; conditions: S. cerevisiae rad50 strain growth inhibition, hits give high values
# Method in brief: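 DNA repair mutant yeast, compound exposure, growth read-out; inhibition is taken relative to vehicle.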
# [4] = NCI Yeast Anticancer Drug Screen. Data for the mec2-1 strain (AID 157); conditions: S. cerevisiae mec2-1 strain, hits give high values
# Method in brief: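 Compounds were applied to mec2-1 yeast cells. Their growth was then compared with that of vehicle-treated cultures to give growth inhibition.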
# [5] = NCI Yeast Anticancer Drug Screen. Data for the rad14 strain (AID 159);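 note: 0% = growth of vehicle-treated control cultures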; conditions: S. cerevisiae rad14 strain growth inhibition, hits give high values
# Method in brief: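 DNA repair-defective yeast, compound-exposed; % growth inhibition derived by comparison with vehicle-treated controls.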
# [6] = NCI Yeast Anticancer Drug Screen. Data for the sgs1 mgt1 strain (AID 161);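 note: 0% = growth of cultures given vehicle only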; conditions: S. cerevisiae sgs1 mgt1 strain, hits give high values
# Method in brief: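 This yeast growth screen uses a strain with defined DNA-repair lesions; compound-treated growth is compared with vehicle-treated growth.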
# [7] = NCI Yeast Anticancer Drug Screen. Data for the CLN2oe strain (AID 163);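 note: 0% = growth of vehicle-only control cultures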; conditions: S. cerevisiae CLN2oe strain, hits give high values
# Method in brief: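 Cells of an engineered yeast line with disturbed cell-cycle regulation are treated with compound. Inhibition of growth is then calculated relative to the vehicle-treated reference.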
# [8] = NCI Yeast Anticancer Drug Screen. Data for the cln2 rad14 strain (AID 165);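 note: 0% = growth equal to vehicle treated cultures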; conditions: S. cerevisiae cln2 rad14 strain, hits give high values
# Method in brief: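 Strain: cln2 rad14 yeast, altered in cell cycle control and DNA damage repair. Read-out: growth inhibition vs vehicle.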
# [9] = NCI Yeast Anticancer Drug Screen. Data for the bub3 strain (AID 167); conditions: S. cerevisiae bub3 mutant strain, hits give high values
# Method in brief: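 In this screen, a yeast mutant lacking normal mitotic checkpoint function is challenged with compound. Relative growth versus vehicle gives the inhibition value.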
# [10] = NCI Yeast Anticancer Drug Screen. Data for the wt2 strain (AID 169);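 note: 0% = growth of vehicle-treated yeast cultures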; conditions: S. cerevisiae wt2 strain growth inhibition, hits give high values
# Method in brief: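 Growth of compound-treated yeast is measured and expressed as inhibition relative to vehicle-only controls.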
# [11] = NCI Yeast Anticancer Drug Screen. Data for the mlh1 strain (AID 171);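 note: 0% = growth of vehicle-treated control cultures of the same strain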; conditions: S. cerevisiae mlh1 strain growth inhibition, hits give high values
# Method in brief: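 Test agents were incubated with yeast bearing a defined DNA damage repair or cell cycle control alteration; values are growth inhibition normalised to vehicle-treated cultures.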
# [12] = NCI Yeast Anticancer Drug Screen. Data for the sgs1 strain (AID 173);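 note: 0% = growth of vehicle-only control cultures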; conditions: S. cerevisiae sgs1 mutant, hits give high values
# Method in brief: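 Strain with an altered DNA repair or cell cycle pathway exposed to compound. Growth then measured. Value = inhibition versus vehicle control.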
# [13] = NCI Yeast Anticancer Drug Screen. Data for the mlh1 rad18 strain (AID 175); conditions: S. cerevisiae mlh1 rad18 strain growth inhibition, hits give high values
# Method in brief: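 A repair-deficient yeast strain is exposed to test compound, and growth is scored relative to vehicle-treated controls.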
# [14] = NCI Yeast Anticancer Drug Screen. Data for the rad18 strain (AID 177); conditions: S. cerevisiae rad18 mutant growth inhibition, hits give high values
# Method in brief: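 DNA-repair-defective yeast; compound treatment; growth inhibition scored against vehicle.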
# [15] = NCI Yeast Anticancer Drug Screen. Data for the wt1 strain (AID 149);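 note: 0% = growth of vehicle-treated wt1 cultures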; conditions: S. cerevisiae wt1 strain (SPY 50644) growth inhibition, hits give high values
# Method in brief: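 wt1 strain grown with compound or vehicle; inhibition taken from the growth difference.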
# [16] = NCI Yeast Anticancer Drug Screen. Data for the mgt1 strain (AID 153); conditions: S. cerevisiae mgt1 mutant growth inhibition, hits give high values
# Method in brief: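 Compounds were applied to mgt1 mutant yeast, and growth was then compared against vehicle-treated control cultures to give percent inhibition.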
# [17] = at 5.0 µM (retest, dose inferred, filed as 0.5)
# [18] = at 50.0 µM (retest, dose inferred, filed as 5.0)
smiles,measurement,setting,value
CCCCCCNCCCNc1c2ccccc2nc2cccc([N+](=O)[O-])c12,growth inhibition,[1]; at 1.2 µM,43%
same,growth inhibition,[1]; at 3.7 µM,80% (active)
same,growth inhibition,[1]; at 11.0 µM,92% (active)
same,growth inhibition,[1]; at 33.0 µM,95% (active)
same,growth inhibition,[1]; at 100.0 µM,95% (active)
same,growth inhibition,[2]; at 1.2 µM,-1%
same,growth inhibition,[2]; at 3.7 µM,5%
same,growth inhibition,[2]; at 11.0 µM,26%
same,growth inhibition,[2]; at 33.0 µM,67%
same,growth inhibition,[2]; at 100.0 µM,94% (active)
same,growth inhibition,[3]; at 1.2 µM,24%
same,growth inhibition,[3]; at 3.7 µM,64%
same,growth inhibition,[3]; [17],69%
same,growth inhibition,[3]; at 11.0 µM,90% (active)
same,growth inhibition,[3]; at 33.0 µM,94% (active)
same,growth inhibition,[3]; [18],98% (active)
same,growth inhibition,[3]; at 50.0 µM,83.3% (active)
same,growth inhibition,[3]; at 100.0 µM,96% (active)
same,growth inhibition,[4]; at 1.2 µM,4%
same,growth inhibition,[4]; at 3.7 µM,40%
same,growth inhibition,[4]; [17],15%
same,growth inhibition,[4]; at 11.0 µM,94% (active)
same,growth inhibition,[4]; at 33.0 µM,97% (active)
same,growth inhibition,[4]; [18],99% (active)
same,growth inhibition,[4]; at 50.0 µM,88.1% (active)
same,growth inhibition,[4]; at 100.0 µM,97% (active)
same,growth inhibition,[5]; at 1.2 µM,23%
same,growth inhibition,[5]; at 3.7 µM,86% (active)
same,growth inhibition,[5]; at 11.0 µM,98% (active)
same,growth inhibition,[5]; at 33.0 µM,98% (active)
same,growth inhibition,[5]; at 100.0 µM,97% (active)
same,growth inhibition,[6]; [17],84% (active)
same,growth inhibition,[6]; [18],97% (active)
same,growth inhibition,[6]; at 50.0 µM,74.3% (active)
same,growth inhibition,[7]; at 1.2 µM,-6%
same,growth inhibition,[7]; at 3.7 µM,-6%
same,growth inhibition,[7]; at 11.0 µM,-5%
same,growth inhibition,[7]; at 33.0 µM,29%
same,growth inhibition,[7]; at 100.0 µM,93% (active)
same,growth inhibition,[8]; [17],80% (active)
same,growth inhibition,[8]; [18],99% (active)
same,growth inhibition,[8]; at 50.0 µM,85.4% (active)
same,growth inhibition,[9]; at 1.2 µM,-10%
same,growth inhibition,[9]; at 3.7 µM,-16%
same,growth inhibition,[9]; [17],-42%
same,growth inhibition,[9]; at 11.0 µM,-12%
same,growth inhibition,[9]; at 33.0 µM,15%
same,growth inhibition,[9]; [18],98% (active)
same,growth inhibition,[9]; at 50.0 µM,43.9%
same,growth inhibition,[9]; at 100.0 µM,98% (active)
same,growth inhibition,[10]; at 1.2 µM,-1%
same,growth inhibition,[10]; at 3.7 µM,0%
same,growth inhibition,[10]; at 11.0 µM,5%
same,growth inhibition,[10]; at 33.0 µM,31%
same,growth inhibition,[10]; at 100.0 µM,96% (active)
same,growth inhibition,[11]; at 1.2 µM,2%
same,growth inhibition,[11]; at 3.7 µM,9%
same,growth inhibition,[11]; at 11.0 µM,35%
same,growth inhibition,[11]; at 33.0 µM,89% (active)
same,growth inhibition,[11]; at 100.0 µM,94% (active)
same,growth inhibition,[12]; at 1.2 µM,62%
same,growth inhibition,[12]; at 3.7 µM,80% (active)
same,growth inhibition,[12]; at 11.0 µM,90% (active)
same,growth inhibition,[12]; at 33.0 µM,93% (active)
same,growth inhibition,[12]; at 100.0 µM,95% (active)
same,growth inhibition,[13]; [17],76% (active)
same,growth inhibition,[13]; [18],98% (active)
same,growth inhibition,[13]; at 50.0 µM,78.5% (active)
same,growth inhibition,[14]; at 1.2 µM,93% (active)
same,growth inhibition,[14]; at 3.7 µM,95% (active)
same,growth inhibition,[14]; at 11.0 µM,96% (active)
same,growth inhibition,[14]; at 33.0 µM,96% (active)
same,growth inhibition,[14]; at 100.0 µM,95% (active)
O=C(CCCN1CCC(Nc2ccc(F)cc2)(c2nnnn2C2CCCCC2)CC1)c1ccc(F)cc1,growth inhibition,[15]; at 1.2 µM,-81%
same,growth inhibition,[15]; at 3.7 µM,-5%
same,growth inhibition,[15]; at 11.0 µM,-11%
same,growth inhibition,[15]; at 33.0 µM,-11%
same,growth inhibition,[15]; at 100.0 µM,89% (active)
same,growth inhibition,[2]; at 1.2 µM,0%
same,growth inhibition,[2]; at 3.7 µM,0%
same,growth inhibition,[2]; at 11.0 µM,1%
same,growth inhibition,[2]; at 33.0 µM,4%
same,growth inhibition,[2]; at 100.0 µM,25%
same,growth inhibition,[16]; at 1.2 µM,-2%
same,growth inhibition,[16]; at 3.7 µM,-3%
same,growth inhibition,[16]; at 11.0 µM,-6%
same,growth inhibition,[16]; at 33.0 µM,2%
same,growth inhibition,[16]; at 100.0 µM,98% (active)
same,growth inhibition,[3]; at 1.2 µM,-5%
same,growth inhibition,[3]; at 3.7 µM,-7%
same,growth inhibition,[3]; [17],1%
same,growth inhibition,[3]; at 11.0 µM,-9%
same,growth inhibition,[3]; at 33.0 µM,-5%
same,growth inhibition,[3]; [18],37%
same,growth inhibition,[3]; at 50.0 µM,11.7%
same,growth inhibition,[3]; at 100.0 µM,97% (active)
same,growth inhibition,[4]; at 1.2 µM,-7%
same,growth inhibition,[4]; at 3.7 µM,-8%
same,growth inhibition,[4]; [17],3%
same,growth inhibition,[4]; at 11.0 µM,-17%
same,growth inhibition,[4]; at 33.0 µM,-5%
same,growth inhibition,[4]; [18],12%
same,growth inhibition,[4]; at 50.0 µM,27.1%
same,growth inhibition,[4]; at 100.0 µM,99% (active)
same,growth inhibition,[5]; at 1.2 µM,-5%
same,growth inhibition,[5]; at 3.7 µM,-8%
same,growth inhibition,[5]; at 11.0 µM,-10%
same,growth inhibition,[5]; at 33.0 µM,9%
same,growth inhibition,[5]; at 100.0 µM,85% (active)
same,growth inhibition,[6]; [17],-4%
same,growth inhibition,[6]; [18],31%
same,growth inhibition,[6]; at 50.0 µM,50.3%
same,growth inhibition,[7]; at 1.2 µM,-8%
same,growth inhibition,[7]; at 3.7 µM,-10%
same,growth inhibition,[7]; at 11.0 µM,-7%
same,growth inhibition,[7]; at 33.0 µM,31%
same,growth inhibition,[7]; at 100.0 µM,99% (active)
same,growth inhibition,[8]; [17],65%
same,growth inhibition,[8]; [18],50%
same,growth inhibition,[8]; at 50.0 µM,35.7%
same,growth inhibition,[9]; at 1.2 µM,-2%
same,growth inhibition,[9]; at 3.7 µM,-4%
same,growth inhibition,[9]; [17],-13%
same,growth inhibition,[9]; at 11.0 µM,-6%
same,growth inhibition,[9]; at 33.0 µM,22%
same,growth inhibition,[9]; [18],80% (active)
same,growth inhibition,[9]; at 50.0 µM,32.9%
same,growth inhibition,[9]; at 100.0 µM,99% (active)
same,growth inhibition,[10]; at 1.2 µM,-6%
same,growth inhibition,[10]; at 3.7 µM,-6%
same,growth inhibition,[10]; at 11.0 µM,-9%
same,growth inhibition,[10]; at 33.0 µM,-1%
same,growth inhibition,[10]; at 100.0 µM,99% (active)
same,growth inhibition,[11]; at 1.2 µM,-3%
same,growth inhibition,[11]; at 3.7 µM,-6%
same,growth inhibition,[11]; at 11.0 µM,-8%
same,growth inhibition,[11]; at 33.0 µM,-6%
same,growth inhibition,[11]; at 100.0 µM,98% (active)
same,growth inhibition,[12]; at 1.2 µM,-1%
same,growth inhibition,[12]; at 3.7 µM,-1%
same,growth inhibition,[12]; at 11.0 µM,-4%
same,growth inhibition,[12]; at 33.0 µM,7%
same,growth inhibition,[12]; at 100.0 µM,98% (active)
same,growth inhibition,[13]; [17],-3%
same,growth inhibition,[13]; [18],41%
same,growth inhibition,[13]; at 50.0 µM,77.8% (active)
